Hits are enriched below; roughly 17% of the tested compounds scored in any of these assays.
ATXN2 expr inh: reduces ATXN2 reporter expression in HEK-293 cells | HEK-293 ATXN2-luciferase reporter, luminescence, 24 h | Potency, µM (series often up to 57 µM), inactives show top-dose activity change, negative = inhibition, usual class: inhibitors | 360,000 compounds, 0.72% hits | AID 1745845; note: % is set by controls: 0 for no effect and ±100 for the full control effect; nearly all actives have a fitted effect of over 55% in size
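qHTS (up to 57 uM final) was run with 24 h compound exposure of reporter cells at 37 °C. Each well was multiplexed: SteadyGlo luminescence measured ATXN2-luciferase expression after a fluorogenic Gly-Phe-AFC viability readout (25 uM final).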
TDP1 cell CPT: growth inhibition of DT40 Tdp1-/-;hTDP1 cells with camptothecin (screen for TDP1 inhibitors); 420,000 compounds, 12% hits; chicken DT40 Tdp1-/-;hTDP1 cells + 20 nM CPT, ATP luminescence, 48 h; Potency, µM (series often up to 46.2 µM), for the others: top-dose activity change, negative = growth inhibition, actives largely listed as inhibitors; note: % is set by controls: 0 for no effect and ±100 for the full control effect; nearly all actives have a fitted effect of over 55% in size
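Chicken DT40 Tdp1-/- cells stably complemented with human TDP1 were seeded at 400 cells/well in medium containing 20 nM camptothecin, exposed to pin-transferred compounds, and grown at 37 °C for at least 48 hr. Viability was read as ATP luminescence.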
ATXN viability: cell viability loss in ATXN counter-screen; S2 cells (HEK-293 line with an ATXN2-luciferase reporter) viability, CellTiter-Fluor protease fluorescence, 24 h; Potency, µM (series often up to 56.7 µM), actives largely listed as cytotoxic; 400,000 compounds, 0.49% hits; AID 651635; note: nearly all actives have a fitted effect of over 40% in size
DT40 TDP1 no CPT: qHTS for Inhibitors of human tyrosyl-DNA phosphodiesterase 1 (TDP1): qHTS in cells in absence of CPT; DT40 Tdp1-/- hTDP1 cells, no CPT, ATP luminescence, 48 h; Potency, µM (series often up to 46.2 µM), without a hit: at the top dose activity change, negative = growth inhibition, most hits filed as inhibitors; 420,000 compounds, 15% hits; note: % is set by controls: 0 for no effect and ±100 for the full control effect; nearly all actives have a fitted effect of over 55% in size
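Cells were dispensed at 400 per well, compounds added by pin tool, plates incubated ≥48 hr at 37 °C, then CellTiter-Glo added for 30 min at room temperature before luminescence reading. Line: DT40 Tdp1-/- complemented with hTDP1; camptothecin omitted.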
HepG2 tox: counter-screen for TGF-b inhibitors: cytotoxicity in HepG2 cells; HepG2 CAGA-GFP viability, ATP luminescence, 18 h; Potency, µM (highest dose often 46.1 µM), for the others: at the top dose activity change, negative = cytotoxicity, most hits filed as cytotoxic; 410,000 compounds, 0.76% hits; AID 588856
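HepG2 CAGA-GFP cells (1000/well, DMEM with 1% FBS) received compound, then TGF-beta at 500 pg/mL final, and were incubated 18 hours at 37 degrees C. Viability was read by CellTiter-Glo luminescence. Media-only wells were set as complete cell-killing and DMSO as no toxicity.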
TGFb SMAD3 inh: inhibitors of TGF-b signaling; Potency, µM (highest dose often 46.1 µM), for inactives: at the top dose activity, negative = inhibition, usual class: inhibitors; HepG2 CAGA-GFP TGF-b/SMAD3 reporter, GFP fluorescence, 18 h; TGF-beta stimulated, 500 pg/mL final; AID 588855; 410,000 compounds, 1.2% hits; note: % is set by controls: 0 for no effect and ±100 for the full control effect; nearly all actives have a fitted effect of over 65% in size
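Smad-responsive CAGA-GFP expression was quantified in HEPG2 cells exposed to compounds and 500 pg/mL final TGF-beta for 18 h at 37 degrees C; unstimulated wells defined full inhibition.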
* = called active by the depositor; i = inactive; ? = inconclusive; . = no result given; [ ] = another dose, or the depositor's remark. Calls come from the whole dose curve; as a rule, active = well fitted curve in the direction sought with a large enough effect; inconclusive = small, poorly fitted or top-dose-only effect, or another doubt; inactive = no such curve, though single readings can be large; an effect the other way counts as inactive or inconclusive. Potency is the fitted concentration of half-maximal effect.

SMILES | ATXN2 expr inh | TDP1 cell CPT | ATXN viability | DT40 TDP1 no CPT | HepG2 tox | TGFb SMAD3 inh
CCOC(=O)[C@]12CCCC=C1N(Cc1ccc(Cl)cc1Cl)C(=O)[C@H](CC(=O)N1CCC(c3ccccc3)CC1)C2 | -9% | 16µM* | i | 18µM* | . | .
CC(C)C(c1nnnn1C1CCCCC1)N1CCc2ccccc2C1 (stereo not given) | 15% | -22% | i | ? | -8% | -10%
COc1ccccc1-c1ccc2c(c1)C(C)(Cc1cccc(C#N)c1)C(=O)N2 (stereo not given) | ? | 21µM* | ? | 16µM* | -38% | ?
COc1ccc(CCNC(=O)c2cc3c(=O)n4ccccc4nc3n(CCN3CCOCC3)c2=N)cc1 | ? | 3.7µM* | i | 2.6µM* | -3% | -6%
NC(=O)CC1Nc2cccc3cccc(c23)NC1=O (stereo not given) | -8% | 17% | i | 2% | -18% | ?
CN1c2ccccc2N(C)C1c1ccc2c(c1)OCO2 | -6% | 23µM* | i | 16µM* | -1% | -19%
CC(O)CNCCNCc1c(OCc2ccccc2)ccc2ccccc12 (stereo not given) | 25µM* | 16µM* | ? | 23µM* | -93% | 11µM*
COc1cccc(C2c3[nH]c4ccccc4c3C[C@H]3C(=O)N(C4CCN(Cc5ccccc5)CC4)CC(=O)N23)c1 (stereo not given in full) | -37% | 23µM* | i | ? | -51% | ?
COc1ccc([N+](=O)[O-])cc1NS(=O)(=O)c1cccc(C(=O)O)c1 | -1% | -16% | i | -1% | 28% | 4%
CN(Cc1ccc(OC(F)F)cc1)C(=O)c1cccc(S(=O)(=O)N2CCN(Cc3ccccc3)CC2)c1 | ? | 9.2µM* | i | 8.2µM* | -4% | 10µM*
Cc1ccc(C(=O)c2oc3ccccc3c2NC(=O)c2cc(-c3ccccc3O)n[nH]2)cc1 | -7% | 26µM* | . | 10µM* | -4% | -10%
COc1ccc(-n2cc(CNC(C)c3ccncn3)c(-c3cccc(F)c3)n2)cc1 (stereo not given) | -4% | ? | i | 26µM* | 1% | -15%
CC(=O)c1cnc(Nc2cccc(C)c2)s1 | 7% | 21% | i | 2% | -13% | -27%
Cc1ccc(Nc2nc(C)c(NC(=O)c3ccc(C)cc3)c(Nc3ccc(C)cc3)n2)cc1 | ? | 6.5µM* | i | 4.6µM* | -18% | 14µM*
CSCCC(NS(=O)(=O)c1ccccc1F)C(=O)NCCCn1nc(C)cc1C (stereo not given) | 6% | -12% | i | -13% | -11% | 0%
FC(F)(F)c1cc(-c2cccs2)nc2nc(N3CCOCC3)sc12 | -31% | ? | i | ? | -27% | 6%
Cc1ccccc1C(=O)NC1CCN(CC(=O)Nc2ccc(Br)cc2)CC1 | -20% | -22% | i | ? | -23% | -14%
OC(COc1c(F)cc(Br)cc1F)CN1CCc2ccccc2C1 (stereo not given) | . | ? | i | ? | -32% | -25%
CC1CCN(Cc2c(C(=O)N/N=C/c3cccc(C(F)(F)F)c3)nnn2-c2nonc2N)CC1 | -10% | 15µM* | i | 15µM* | -26% | -11%
Cc1sc2ncn(CC(=O)N3CCN(c4ccccc4)CC3)c(=O)c2c1S(=O)(=O)N1CCC(C)CC1 | -8% | ? | i | 23µM* | -20% | ?
C#CCN1CCc2onc(-c3ccc(Br)cc3)c2C1=O | . | 19% | . | -22% | . | .
O=C(COc1ccc(Cl)cc1Cl)NN1C(=O)C2C3C=CC([C@@H]2C1=O)C31CC1 (stereo not given in full) | -3% | 4% | i | -17% | 6% | 0%
CCOC(=O)C1=CCC(c2cccc(C)c2)N(S(=O)(=O)c2ccc(C)cc2)C1 (stereo not given) | -34% | 18µM* | i | 16µM* | -16% | ?
